According to PubChem BioAssay (NCATS):
“And” between values parts separate entries of the source, which are not always exact repeats. Identical values can stand only once. Records with an inconclusive call do not appear. The source made the active and inactive calls. Calls follow the shape of the dose curve; as a rule, active = well fitted curve in the direction sought with a large enough effect; inconclusive = small, poorly fitted or top-dose-only effect, or another doubt; inactive = no such curve, though single readings can be large; an effect the other way counts as inactive or inconclusive.

Experiments:
[1] = Viability qHTS for spleen associated tyrosine kinase inhibitor (SYKi) naive MV4-11 cells (AID 1963823); also: nearly all actives have a fitted effect of over 40% in size; also: potency is read from the fitted curve at half-maximal effect
How it was run: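 Seeding of 500 SYKi-naive MV4-11 cells per well onto pre-dispensed compounds preceded a 72 hr incubation at 37 C. Luminescent CellTiter-Glo signal, read after 10 min at room temperature, reflected viable cells.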

[2] = Viability qHTS for spleen associated tyrosine kinase inhibitor (SYKi) drug resistant MV4-11 cells (AID 1963824); also: nearly all actives have a fitted effect of over 35% in size; also: potency is read from the fitted curve at half-maximal effect
How it was run: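 SYK inhibitor-resistant MV4-11 AML cells, 500 per well, added to predispensed compounds and incubated 72 hr at 37 C, 5% CO2. Viability measured by CellTiter-Glo luminescence after 10 min at room temperature.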

[3] = Quantitative highthroughput screen to assess conditional lethalithy of P12 Ichikawa cells grown in Human Plasma-Like Medium with dialyzed fetal bovine serum (HPLM+ds) (AID 1963879); conditions: Potency: viability; also: nearly all actives have a fitted effect of over 35% in size; also: potency is read from the fitted curve at half-maximal effect; as to Viability: series mostly up to about 46 µM
How it was run: (§1)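 Each medium arm—HPLM with 10% dialyzed FBS, or RPMI1640 with 5 mM glucose and 10% untreated or dialyzed FBS—was screened against an 11-point, 3-fold compound titration for 48 h at 37 °C, with CellTiter-Glo luminescence as endpoint.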

[4] = Quantitative highthroughput screen to assess conditional lethalithy of P12 Ichikawa cells grown in RPMI1640 with dialyzed fetal bovine serum (RPMI+ds) (AID 1963880); conditions: Potency: P12-Ichikawa viability; also: nearly all actives have a fitted effect of over 35% in size; also: potency is read from the fitted curve at half-maximal effect;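 as to Viability: 100% = DMSO wells and 0% = empty wells on each plate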
How it was run: as §1

[5] = Quantitative highthroughput screen to assess conditional lethalithy of SEM cells grown in RPMI1640 with unreated serum (RPMI+s) (AID 1963883); also: nearly all actives have a fitted effect of over 35% in size; also: potency is read from the fitted curve at half-maximal effect;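 as to Viability: 100% = DMSO wells and 0% = empty wells without cells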
How it was run: as §1

[6] = Quantitative highthroughput screen to assess conditional lethalithy of SEM cells grown in RPMI1640 with dialyzed fetal bovine serum (RPMI+ds) (AID 1963884); also: nearly all actives have a fitted effect of over 35% in size; also: potency is read from the fitted curve at half-maximal effect;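 as to Viability: series mostly up to about 46 µM; 100% = DMSO control wells and 0% = empty wells without cells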
How it was run: as §1

[7] = Quantitative highthroughput screen to assess conditional lethalithy of NOMO1 cells grown in RPMI1640 with untreated serum (RPMI+s) (AID 1963876); also: nearly all actives have a fitted effect of over 35% in size; also: potency is read from the fitted curve at half-maximal effect;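 as to Viability: 100% = DMSO wells and 0% = empty wells without cells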
How it was run: as §1

[8] = Quantitative highthroughput screen to assess conditional lethalithy of SEM cells grown in Human Plasma-Like Medium with dialyzed fetal bovine serum (HPLM+ds) (AID 1963882); also: nearly all actives have a fitted effect of over 35% in size; also: potency is read from the fitted curve at half-maximal effect; as to Viability: series mostly up to about 46 µM
How it was run: as §1

[9] = Cellular viability qHTS for adrenocortical cancer (ACC) cell line SW-13 (AID 1963989); conditions: SW-13 ACC cells viability, CellTiter-Glo, 48 h; activity (max response): active compounds read low; also: nearly all actives have a fitted effect of over 65% in size; also: potency is read from the fitted curve at half-maximal effect;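 as to activity (max response): cells grown in serum-free medium with ITS supplement; % is scaled to controls: 0 for no effect and ±100 for the full control effect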
How it was run: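 Luminescent ATP read-out (CellTiter-Glo, 20 min at room temperature) measured metabolically competent SW-13 cells after 48 h compound treatment. Final concentrations spanned up to 46 uM; bortezomib served as positive control.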

[10] = Cellular viability qHTS for adrenocortical cancer (ACC) cell line NCI-H295R (AID 1963990);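 also: 0% = DMSO only wells and -100% = full killing with cytotoxic reference compound; nearly all actives have a fitted effect of over 60% in size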
How it was run: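 IC50 and maximal efficacy derive from four-parameter logistic modelling of titration curves, with reads scaled between DMSO-only wells (0%) and doxorubicin hydrochloride (100% inhibition). Compounds spanned up to 46 uM over 48 h.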

[11] = Quantitative highthroughput screen to assess conditional lethalithy of NOMO1 cells grown in RPMI1640 with dialyzed fetal bovine serum (RPMI+ds) (AID 1963877); also: nearly all actives have a fitted effect of over 30% in size; also: potency is read from the fitted curve at half-maximal effect;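 as to Viability: series mostly up to about 46 µM; 100% = DMSO control wells and 0% = empty wells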
How it was run: as §1

[12] = Quantitative highthroughput screen to assess conditional lethalithy of NOMO1 cells grown in Human Plasma-Like Medium with dialyzed fetal bovine serum (HPLM+ds) (AID 1963878)
How it was run: as §1

[13] = Quantitative highthroughput screen to assess conditional lethalithy of P12 Ichikawa cells grown in RPMI1640 with untreated serum (RPMI+s) (AID 1963881); conditions: Potency: viability
How it was run: as §1

CC(C)=CCC[C@]1(C)C=Cc2c(O)c3c(c(CC=C(C)C)c2O1)O[C@]12C(=C[C@@H]4CC1C(C)(C)O[C@@]2(C/C=C(/C)C(=O)O)C4=O)C3=O
active: Potency [1] 0.517 µM | Potency [2] 0.461 µM

NNc1ccccc1
inactive: Potency [1] | Potency [2]

COC[C@H]1OC(=O)c2coc3c2[C@@]1(C)C1=C(C3=O)[C@@H]2CC[C@H](O)[C@@]2(C)C[C@@H]1OC(C)=O
active: Potency [1] 11.6 µM | Potency [2] 14.6 µM

C[C@@H]1Cc2c(Cl)cc(C(=O)N[C@@H](Cc3ccccc3)C(=O)O)c(O)c2C(=O)O1
active: Potency [1] 0.718 µM | Potency [2] 0.286 µM

CC1=CC2OC3CC(O)[C@](C)([C@@]2(C)C(O)C1=O)[C@]31CO1 (some centres undefined)
active: Potency [1] 1.84 µM | Potency [2] 1.84 µM

O=C(O)c1ccnc2cc(C(OCCN3CCCCC3)c3ccccc3Cl)[nH]c12 (centres undefined)
inactive: Potency [1] | Potency [2]

CC(=O)OC[C@]12C[C@H](OC(=O)CC(C)C)C(C)=C[C@H]1O[C@@H]1[C@H](O)C[C@@]2(C)[C@]12CO2
active: Potency [1] 0.252 µM | Potency [2] 0.282 µM

C[C@@H]1C(=O)O[C@H]2[C@H](O)[C@@]34[C@@H]5OC(=O)[C@@]3(O[C@@H]3OC(=O)[C@@H](O)[C@@]34[C@H](C(C)(C)C)[C@H]5O)[C@@]12O
inactive: Potency [1] | Potency [2]

CO[C@@H]1[C@@H](O)[C@@H](O[C@H]2CC[C@]3(C=O)C4CC[C@]5(C)[C@@H](C6=CC(=O)OC6)CC[C@]5(O)[C@@H]4CC[C@H]3C2)O[C@@H](C)[C@H]1O[C@@H]1O[C@H](CO[C@@H]2O[C@H](CO)[C@@H](O)[C@H](O)[C@H]2O)[C@@H](O)[C@H](O)[C@H]1O (some centres undefined)
active: Potency [1] 3.9 µM | Potency [2] 1.38 µM

C[C@@]1(CO)[C@H](O)CC[C@@]2(C)[C@H]1CC[C@H]1C[C@@H]3C[C@@]12CC[C@]3(O)CO
active: Potency [1] 1.01 µM | Potency [2] 1.01 µM

COC1CC(O[C@H]2CC[C@]3(C)C4CC[C@]5(C)[C@@H](C6=CC(=O)OC6)[C@@H](OC(C)=O)C[C@]5(O)C4CC[C@@H]3C2)OC(C)C1O (some centres undefined)
active: Potency [1] 0.252 µM | Potency [2] 0.178 µM

C[N@@+]1(CC2CC2)CC[C@]23c4c5ccc(O)c4O[C@H]2C(=O)CC[C@@]3(O)[C@H]1C5
inactive: Potency [1] | Potency [2]

CC1=CC2/C=C(\C)CCC(O)C(O)/C=C/C(=O)OC23C(=O)NC(CC(C)C)C3C1C (centres undefined)
active: Potency [1] 7.96 µM | Potency [2] 7.96 µM

CC[C@@H](C)[C@H]1C(=O)O[C@H](C(C)C)C(=O)N(C)[C@@H]([C@@H](C)CC)C(=O)O[C@H](C(C)C)C(=O)N(C)[C@@H]([C@H](C)CC)C(=O)O[C@H](C(C)C)C(=O)N1C
active: Potency [1] 1.22 µM | Potency [2] 1.72 µM

CC(C)=C[C@@H]1[C@@H](C(=O)OCc2coc(Cc3ccccc3)c2)C1(C)C
inactive: Potency [1] | Potency [2]

O=C(O)P(=O)(O)O
inactive: Potency [1] | Potency [2]

O=C(NC(=O)c1c(F)cccc1F)Nc1cc(Cl)c(OC(F)(F)C(F)C(F)(F)F)cc1Cl (centres undefined)
active: Potency [1] 11.9 µM | Potency [2] 16.8 µM

CC1Oc2cc3c(-c4c(O)cc(O)c5c(O)c6c(cc45)OC(C)C(C)C6=O)c(O)cc(O)c3c(O)c2C(=O)C1C (centres undefined)
active: Potency [1] 5.17 µM | Potency [2] 4.61 µM

Cc1c(C(=O)Nc2cccc(C(F)(F)F)c2)cc(-c2ccccc2)n1CCCN1CCOCC1
active: Potency [1] 14.6 µM | Potency [2] 16.6 µM

C[C@@H]1CCC/C=C/[C@H]2C[C@@H](O)C[C@@H]2[C@@H](O)/C=C/C(=O)O1
active: Potency [1] 0.184 µM | Potency [2] 0.146 µM

C=C1C[C@@H]2[C@H](CC[C@]3(C)C(=O)CC[C@@H]23)[C@@]2(C)C=CC(=O)C=C12
active: Potency [1] 9.44 µM and 14.8 µM | Potency [2] 5.96 µM and 11.8 µM

CCCCCOc1cc2c(cc1-c1cc(/C=C/C(=O)O)ccc1O)C(C)(C)CCC2(C)C
active: Potency [1] 20.6 µM | Potency [2] 23.1 µM

C=C1[C@@H](C)[C@H]2[C@H](Cc3ccccc3)NC(=O)[C@]23[C@H](OC(C)=O)/C=C/[C@](C)(O)C(=O)[C@@H](C)C/C=C/[C@H]3[C@@H]1O
active: Potency [1] 1.46 µM | Potency [2] 0.731 µM

CC(=O)O[C@H]1C[C@]2(O)[C@@H]3CC[C@@H]4C[C@@H](O)CC[C@]4(C)[C@H]3CC[C@]2(C)[C@H]1c1ccc(=O)oc1
active: Potency [1] 0.0259 µM | Potency [2] 0.0231 µM

COCC(C(=O)OC1CC2CCC(C1)N2C)c1ccccc1 (centres undefined)
inactive: Potency [1] | Potency [2]

Cc1sc2c(c1C)C(c1ccc(Cl)cc1)=N[C@@H](CC(=O)OC(C)(C)C)c1nnc(C)n1-2
active: Potency [1] 0.105 µM | Potency [2] 0.118 µM | Potency [3] 1660 nM | Potency [4] 2640 nM | Potency [5] 235 nM | Potency [6] 209 nM

CN(C)CCc1ccc(O)cc1
inactive: Potency [1] | Potency [2] | Potency [7] | Potency [3] | Potency [8] | Potency [5] | Potency [6] | activity (max response) [9] -2.47% | Potency [10]

COC(=O)[C@@H](N)CCCN=C(N)N[N+](=O)[O-]
inactive: Potency [1] | Potency [2] | Potency [11] | Potency [12] | Potency [4] | Potency [8] | Potency [6] | activity (max response) [9] 6.1% | Potency [10]

NCC1(CC(=O)O)CCCCC1
inactive: Potency [1] | Potency [2] | Potency [3] | Potency [13] | Potency [8] | Potency [5] | Potency [6] | activity (max response) [9] 12.5% and -5.41% | Potency [10]

CC12Cc3cn[nH]c3C=C1CCC1C2CCC2(C)C1CCC2(C)O (centres undefined)
active: Potency [1] 25.9 µM | Potency [2] 20.6 µM

CC[C@@]1(O)C(=O)OCc2c1cc1n(c2=O)Cc2cc3ccccc3nc2-1
active: Potency [1] 0.0235 µM | Potency [2] 0.0235 µM | Potency [7] 74.3 nM | Potency [11] 66.2 nM | Potency [3] 29.6 nM | Potency [4] 20.9 nM | Potency [8] 46.9 nM | Potency [5] 23.5 nM | Potency [9] 126 nM
